According to PubChem BioAssay (NCI):
Compounds without any hit were thinned out: in the full panel of roughly 79,000, 15% have a hit. Values without a mark were called inactive. Active and inactive are the calls of the source. Rule as the data show it: active = growth inhibition above about 70%; inactive = the rest.

Assay: NCI Yeast Anticancer Drug Screen. Data for the cln2 rad14 strain (AID 165);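 also: 0% = growth equal to vehicle treated cultures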
Conditions: S. cerevisiae cln2 rad14 strain, at 50.0 µM, stronger effect = higher value
Method: Growth inhibition of yeast strains with defined genetic alterations is measured as a screen for potential anti-cancer activity. Selected strains with alterations in DNA damage repair or cell cycle control were exposed to compounds and growth inhibition was measured relative to vehicle treated controls. The strain used in this assay is cln2 rad14

SMILES	growth inhibition
Cc1ccc(NC(=O)Nc2ccc(C)cc2)cc1	-9.25%
CC(=O)c1cccc2cc(CC(=O)c3ccccc3)c(=O)oc12	-33.1%
CSc1ccc(NC(=O)Nc2ccc(Nc3ccccc3)cc2)cc1	-11.9%
C1=C(C2=CCCCC2)CCCC1	-42.9%
CCOC(=O)/C(=C\c1ccccc1Cl)C(C)=O	98.5% (active)
CN1C2C=CC(=O)C1C1C(=O)N(c3ccccc3)C(=O)C12 (stereo not given)	31.4%
N/N=C/c1ccc2ccccc2n1	-1.75%
COC(=O)c1ccc(OC(=O)Nc2ccc(Br)cc2)cc1	-4.2%
Oc1ccc2ccccc2c1C(c1ccccc1)N1CCOCC1 (stereo not given)	-24.7%
O/N=C(/CC(O)(c1ccccc1)c1ccccc1)c1ccccc1	-15.4%
CN(C)CCC(=O)c1cccnc1	-4.8%
COC1C(=O)OC(=O)C1OC (stereo not given)	-24.7%
C[C@]12CCC(=O)C=C1CC[C@@H]1C2CC[C@]2(C)Nc3[nH]ncc3CC12 (stereo not given in full)	33.6%
NNc1nc2ccccc2c(=O)n1NC(=O)C(=O)Nc1cccc(C(F)(F)F)c1	-38.6%
CCCOC(=O)c1c(Cl)c(Cl)c(Cl)c(Cl)c1C(=O)OCCC	-3.05%
CCN(CC)P(=O)(c1ccc2c(c1)OCCOCCOCCOCCO2)N(CC)CC	23.3%
C1=C[CH]([Sn]([CH]2C=Cc3ccccc32)([CH]2C=Cc3ccccc32)[CH]2C=Cc3ccccc32)c2ccccc21 (stereo not given)	-6.4%
Cc1cc2c(c(=O)o1)C(C)CC(c1c(O)cc(C)oc1=O)O2 (stereo not given)	5.85%
Nc1nc(N)c2cc(S(=O)(=O)c3ccccc3)ccc2n1	-4.55%
Cc1ccc2[nH]c(=S)n(CCc3ccccc3)c(=O)c2c1	6.85%

SMILES	growth inhibition
CCCCOCCOCCOC(=O)C(C)O (stereo not given)	5.1%
CCOC(=O)N/N=C(\Cc1ccccc1)OCC	13.7%
O=C(O)c1cccc(NC(=O)C(F)(F)F)c1	-29.4%
N#Cc1c(Br)n(C2OC(CO)C(O)C2O)c2ncncc12 (stereo not given)	-0.05%
O=c1[nH]c(/C=C(\O)c2ccncc2)nc2ccccc12	12%
CC(=O)OC1CCC2(C)C(CCC3C2CCC2(C)C(C(C)C(=O)O)CCC32)C1 (stereo not given)	10.8%
Cc1ncc(Cl)c2cc3ccccc3cc12	-24.6%
CC(=O)NC(Cc1ccc(F)cc1)C(=O)O (stereo not given)	-19.7%
COc1ccc(C2=C/C(=C/c3cccc(OC)c3OC)C(=O)O2)cc1	-30.9%
CCCOC(=O)C(O)c1ccc(C)cc1 (stereo not given)	-3.75%
O=C(O)CCSSCCCS(=O)O	18.9%
CC(=O)Nc1ccc(Br)cc1	-34%
CC(N)CCC(=O)O (stereo not given)	-27.2%
CCC(c1ccc(OC)cc1)c1cc2c(cc1OCCO)OCO2 (stereo not given)	67.7%
CC(C)SC1SCC2C(=O)N(C)C3(CC3C)C(=O)OCC(NC(=O)c3nc4ccccc4cc3O)C(=O)NC(C)C(=O)N(C)C1C(=O)N(C)C1(CC1C)C(=O)OCC(NC(=O)c1nc3ccccc3cc1O)C(=O)NC(C)C(=O)N2C (stereo not given)	73.8% (active)
CS(=O)(=O)c1nsc(N)n1	2.15%
Nc1ncnc2c(C3OC(CO)C(O)C3O)nsc12 (stereo not given)	-15.2%
Cc1ccc(OCC2OC(n3cnc4c(N(C)C)nc(Br)nc43)CC2Oc2ccc(C)cc2)cc1 (stereo not given)	12.6%
CCCCCCC(=O)CC(SCCS)c1ccc(Cl)c(Cl)c1 (stereo not given)	5.8%
O=C1c2ccccc2C(c2ccccc2)C1c1ccccc1 (stereo not given)	-16.6%
